Compound activity as filed in PubChem.
Only some compounds are listed: those with a hit (about 2.8% of all), similar ones and a draw of the others.
ERa SRC1 pot = enhances coactivator binding to human estrogen receptor alpha; TR-FRET ERalpha-LBD/SRC-Cy5 coactivator binding, 2 h; 100 = basal binding, no effect; coactivator binding (% of control), % at 25.6 µM; 1.3% of 86,000 active; in the data active means activity above about 200%;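 further: binding measured in presence of low estradiol as agonist stimulus; 0% = peptide alone without receptor and 100% = receptor with peptide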
EphB4 ephrin blk = EphB4-ephrin-B2 interaction antagonism. P54760. EphB4 LBD / TNYL-RAW-Alexa532 peptide, fluorescence polarization. inhibition, % at 7 µM. 0.15% of 97,000 active. AID 720;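 active means inhibition above the screen-wide mean inhibition plus 3 SD, cut at about 15% in these data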;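 further: 0% = DMSO wells and 100% = excess unlabeled TNYL-RAW peptide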
ERa coact inh = ER-alpha (human) coactivator binding inhibition; TR-FRET ER-alpha LBD / SRC-1 peptide, estradiol-bound; inhibition, % at 25.6 µM; 1.7% of 86,000 active; P03372; in the data active means inhibition above about 50%;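 further: 0% = receptor plus peptide control and 100% = peptide only without receptor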
ERb SRC1 inh = ER-beta (human) coactivator binding inhibition; Q92731; TR-FRET ER-beta LBD / SRC1-Cy5 peptide binding; receptor agonist-loaded with 1 µM estradiol; inhibition, % at 25.6 µM; 1.3% of 86,000 active;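 active means compounds whose percent inhibition of the receptor-coactivator binding signal exceeds about 50% in the single-dose screen, limit read from the data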;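 further: 0% = receptor plus peptide wells without compound and 100% = peptide-only wells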
Target sequence (Q92731 whole entry, looked up, the tested form may be a part): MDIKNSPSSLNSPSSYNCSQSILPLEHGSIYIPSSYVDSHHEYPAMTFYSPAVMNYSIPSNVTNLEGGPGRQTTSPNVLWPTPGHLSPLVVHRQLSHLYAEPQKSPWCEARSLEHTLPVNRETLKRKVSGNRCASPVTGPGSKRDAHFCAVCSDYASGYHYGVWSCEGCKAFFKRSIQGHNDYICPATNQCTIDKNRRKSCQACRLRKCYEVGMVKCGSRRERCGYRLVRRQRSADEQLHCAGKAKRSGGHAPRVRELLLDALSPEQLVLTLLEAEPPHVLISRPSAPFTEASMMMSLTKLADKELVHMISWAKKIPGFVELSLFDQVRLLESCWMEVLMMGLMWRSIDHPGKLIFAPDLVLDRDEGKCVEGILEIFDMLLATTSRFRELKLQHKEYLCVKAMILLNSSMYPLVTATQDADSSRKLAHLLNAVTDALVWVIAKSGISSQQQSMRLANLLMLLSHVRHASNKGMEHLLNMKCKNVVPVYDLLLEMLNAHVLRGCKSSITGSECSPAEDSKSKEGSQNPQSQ
Active calls of the source: *; . = no result given; [ ] = dose if it differs, or a comment.

SMILES	ERa SRC1 pot	EphB4 ephrin blk	ERa coact inh	ERb SRC1 inh
Cc1[nH]c2ccccc2c1Cc1nnc(SCc2ccccc2)o1	89	-3	10	1
CCOC(=O)c1cc2ccccc2n1CCN(CC)CC	102	-1	52*	-6
Cc1ccc(C(=O)CN(C(=O)c2ccc(Cl)c(Cl)c2)N2C(=O)C3C4C=CC(C4)C3C2=O)cc1 (stereo not given)	.	0	.	.
COc1cccc(-n2nnc3c(=O)n(Cc4c(F)cccc4Cl)cnc32)c1	127	-3	44	20
COC(=O)COc1ccc(S(=O)(=O)Nc2ccc3c(c2)OCO3)cc1	57	1	67*	22
Cc1ccccc1-n1c(SC/C(O)=C(\C#N)c2nc3ccccc3[nH]2)nnc1-c1ccncc1	78	.	62*[fluorescence artefact?]	54*
COc1ccc(-c2ccc(-c3noc(C)n3)c(OC)n2)cc1	152	0	13	9
COc1ccc(C(C)=O)c2c(O)cccc12	122	-1	0	2
O=C(CSCc1cccc(Br)c1)N1CCOCC1	118	8	3	-2
O=C1CCCc2c1[nH]c1ccccc21	84	16*	14	11
COc1ccc(NC(=O)C2CCCN(S(=O)(=O)c3ccc4c(c3)oc(=O)n4C)C2)c(OC)c1 (stereo not given)	122	-1	-4	0
O=C(CSc1ncnc2c1oc1ccccc12)NCc1ccc(F)cc1	784*[fluorescence artefact?]	1	49	57*[fluorescence artefact?]
COc1cccc(C2C(C(C)=O)=C(O)C(=O)N2Cc2ccco2)c1 (stereo not given)	153	-6	58*[fluorescence artefact?]	-6
CCCCn1c(NC(=O)CC)c(C#N)c2nc3ccccc3nc21	221*[fluorescence artefact?]	2	72*	43
CCCC(=O)Nc1ccc2oc(-c3ccncc3)nc2c1	111	0	6	1
Cc1ccc(N2C(=O)C(O)(C(F)(F)F)C3=C2CC(C)(C)CC3=O)cc1C (stereo not given)	.	16*	.	.
Cc1nc2c(ccc3nc(NC(=O)c4ccc(S(=O)(=O)N(C)C)cc4)sc32)s1	241*[fluorescence artefact?]	0	19	12
COc1ccc(C(=O)NC(=O)COC(=O)C2COc3ccccc3O2)cc1 (stereo not given)	108	-1	3	5
O=C(CSc1ncccc1C(=O)O)NCc1ccc(F)cc1	107	2	-5	-7
Cc1onc(-c2ccccc2)c1C(=O)Nc1cccc2nsnc12	266*	11	36	22
O=C(Nc1cccc(C(F)(F)F)c1)C1CCCN(S(=O)(=O)c2cnc[nH]2)C1 (stereo not given)	111	-8	-3	-13
CCOc1ccc(NC(=O)CC2C(=O)N(C)C(=S)N2Cc2ccc3c(c2)OCO3)cc1 (stereo not given)	.	3	.	.
COc1ccc(C)cc1NS(=O)(=O)c1cccc2nonc12	98	.	-9	-5
CCCSc1nnc(NC(=O)Nc2ccc(F)cc2)s1	247*	.	11	8
O=C(Nc1ccccc1C(=O)N1CCOCC1)c1ccncc1	125	15*	-2	1
SMILES	ERa SRC1 pot	EphB4 ephrin blk	ERa coact inh	ERb SRC1 inh
CCNC(=S)N/N=C/c1ccc(OCC(=O)Nc2ccc(C)cc2)cc1	.	5	.	.
CC(C)C(=O)Nc1ccc2oc(-c3cc(F)c(F)cc3Cl)nc2c1	217*	2	5	13
O=C(COC(=O)c1ccccc1NC(=O)c1ccco1)Nc1ccc2c(c1)OCO2	88	-7	71*[fluorescence artefact?]	22
CCN(CC)S(=O)(=O)c1cccc(C(=O)N[C@H](C(=O)NCc2ccc(Cl)cc2)C(C)C)c1	.	5	.	.
CCOC(=O)CSc1nn(C)c(=S)s1	33	-3	65*	21
CCCCn1c(NC(=O)c2ccccc2Cl)c(C#N)c2nc3ccccc3nc21	69	7	9	12
CCOC(=O)C1CCN(C(=O)Nc2ccc3c(c2)nc(C)n3C)CC1	109	-29	-22	-20
O=[N+]([O-])c1cc(/C=N\Nc2nccs2)ccc1O	2	-1	100*[fluorescence artefact?]	100*[fluorescence artefact?]
CCn1cc(C(=O)NCc2ccc3c(c2)OCO3)c(=O)c2cc(F)c(N3CCN(C(=O)c4ccco4)CC3)cc21	96	2	11	7
CCCn1c(=N)c(C(=O)NCc2ccc3c(c2)OCO3)cc2c(=O)n3cccc(C)c3nc21	26	-5	79*[fluorescence artefact?]	53*[fluorescence artefact?]
Cc1cc(=O)[nH]c(S/C=C/c2ccccc2)n1	94	-2	5	-5
CCOC(=O)Cc1csc(NC(=O)CCCN2C(=O)c3ccccc3C2=O)n1	109	-2	3	-13
COc1ccccc1NC(=O)c1c(NC(=O)c2ccco2)sc2c1CCC2	177	7	70*[fluorescence artefact?]	34
CC(=O)NC(=O)COC(=O)/C=C/c1c(C)nn(Cc2c(Cl)cccc2Cl)c1Cl	68	5	0	2
CC(C)CCSc1nc(N)c(C#N)cc1C#N	391*[fluorescence artefact?]	-3	40	25
O=C(Nc1nc(=S)ss1)c1c(F)cccc1F	.	4	.	.
O=c1ccc2cc3c([nH]c4ccc(Br)cc43)oc-2c1O	19	11	72*[fluorescence artefact?]	74*[fluorescence artefact?]
O=C(COC(=O)c1ccccc1NCc1ccco1)Nc1ccc2c(c1)OCO2	86	-1	20	18
CC(C)CCCC(C)NS(=O)(=O)Cc1ccccc1 (stereo not given)	109	-3	-7	-7
CC(C)C(=O)Nc1ccc(N2CCCC2)cc1	60	-4	25	40
Cc1ccccc1NC(=O)c1cccc2nccnc12	93	-3	2	1
Cc1ccc(Sc2ccc(N)cc2C#N)cc1	.	7	.	.
COc1ccc(CC(=O)Nc2cccc(-c3nnc(-c4ccccc4)o3)c2)cc1OC	138	3	30	17
O=C1c2ccccc2-c2onc3ccc(Oc4ccccc4)c1c23	60	1	76*[fluorescence artefact?]	41
COc1ccc(CCn2c(=S)[nH]c3cc(C(=O)NCc4ccco4)ccc3c2=O)cc1OC	88	7	71*[fluorescence artefact?]	55*[fluorescence artefact?]
SMILES	ERa SRC1 pot	EphB4 ephrin blk	ERa coact inh	ERb SRC1 inh
CCCCn1c(SCC(=O)NC(=O)NCc2ccco2)nc2cc(S(N)(=O)=O)ccc21	80	-4	58*[fluorescence artefact?]	43
COC(=O)c1sc2nc(-c3ccco3)ccc2c1N	66	3	54*	73*
O=C1CC(/C=C/c2ccco2)=Nc2ccccc2N1	80	-2	58*	44
O=C1c2cccc3c(O)ccc(c23)C(=O)N1Cc1ccccc1	.	10	.	.
COC(=O)Nc1c(-c2ccccc2)nc2ccc(C)cn12	101	.	3	83*
CCOC(=O)C1=C(O)/C(=C\c2ccc(CNC(=O)C(=O)Nc3ccccc3)o2)N=C1C	38	3	81*	72*
COc1ccc(-c2nc3cc(NC(=O)Cc4ccc(OC)c(OC)c4)ccc3o2)cc1	273*[fluorescence artefact?]	6	27	16
O=C(NCC(=O)N(Cc1cccs1)C(C(=O)NC1CCCC1)c1ccncc1)c1ccco1 (stereo not given)	75	-1	99*[fluorescence artefact?]	9
CC(=O)CSc1nnc(Cc2ccc3c(c2)OCO3)o1	125	6	-3	-4
COc1nc(-c2ccccc2)ccc1-c1noc(-c2cccnc2)n1	487*[fluorescence artefact?]	-1	29	14
